According to PubChem BioAssay (EPA / NIEHS):
“And” between values parts separate entries of the source, which are not always exact repeats. Identical values can stand only once. Inconclusive results are not listed. Where a structure was tested more than once in an assay, its records may differ in their call. The source made the active and inactive calls. Rule for the calls: active = hit-call score of the fitted dose curve at least 0.9, where 1 is the maximum; inconclusive = response in the unintended direction; inactive = score below 0.9.

molecular target: rat Somatostatin Receptor (SST), Sstr1 (gene 25033) (UniProt P28646); assay: NVS_GPCR_rSST: NovaScreen (NVS) G Protein-Coupled Receptor Assay for rat Somatostatin Receptor (SST) (AID 2283314)
How it was run: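 Single-concentration duplicate screen (25 uM), then concentration-response up to 50 uM for chemicals passing a threshold such as 30% inhibition. Membranes came from rat forebrain. Binding was measured 1 h post-dose by filter radiodetection and scintillation, relative to DMSO.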

rat Somatostatin Receptor (SST), Sstr1 (gene 25033), sequence (P28646 whole entry, looked up): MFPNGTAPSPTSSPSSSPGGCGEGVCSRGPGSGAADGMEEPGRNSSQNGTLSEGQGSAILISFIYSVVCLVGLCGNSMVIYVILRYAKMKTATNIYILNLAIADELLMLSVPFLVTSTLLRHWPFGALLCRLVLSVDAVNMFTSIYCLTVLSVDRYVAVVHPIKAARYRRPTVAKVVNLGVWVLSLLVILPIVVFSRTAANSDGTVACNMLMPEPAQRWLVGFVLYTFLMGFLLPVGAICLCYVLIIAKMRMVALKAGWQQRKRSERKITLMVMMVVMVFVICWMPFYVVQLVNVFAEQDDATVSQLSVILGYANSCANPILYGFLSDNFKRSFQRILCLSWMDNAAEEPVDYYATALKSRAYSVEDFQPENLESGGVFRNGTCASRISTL

| Structure (SMILES) | AC50 | outcome |
| --- | --- | --- |
| Oc1ccc(Cl)cc1Cc1ccccc1 | 25.2 µM (active) | – |
| CC[C@H](C)[C@H]1O[C@]2(C=C[C@@H]1C)C[C@@H]1C[C@@H](C/C=C(\C)[C@@H](O[C@H]3C[C@H](OC)[C@@H](O[C@H]4C[C@H](OC)[C@@H](O)[C@H](C)O4)[C@H](C)O3)[C@@H](C)/C=C/C=C3\CO[C@@H]4[C@H](O)C(C)=C[C@@H](C(=O)O1)[C@]34O)O2 (tested in a mixture with another compound) | – | inactive |
| Oc1cc(Cl)ccc1Oc1ccc(Cl)cc1Cl | 18.7 µM (active) | – |
| O=S(=O)(O)C(F)(F)C(F)(F)C(F)(F)C(F)(F)C(F)(F)C(F)(F)C(F)(F)C(F)(F)F | – | inactive |

molecular target: rat Neonicotinoid receptor (NNR), Chrna7 (gene 25302) (UniProt Q05941); assay: NVS_LGIC_rNNR_BungSens: NovaScreen (NVS) Ligand-Gated Ion Channel Assay for rat Neonicotinoid receptor (NNR) (AID 2283315)
Description: (§1) NVS_LGIC_rNNR_BungSens is a biochemical, single-readout assay that uses extracted gene-proteins from Rat cortical membranes in a tissue-based cell-free assay. Measurements were taken 2.5 hours after chemical dosing in a 48-well plate.NVS_LGIC_rNNR_BungSens is one of one assay component(s) measured or calculated from the NVS_LGIC_rNNR_BungSens assay. It is designed to make measurements of radioligand binding, a form of binding reporter, as detected with scintillation counting signals by Filter-based radiodetection technology.Data from the assay component NVS_LGIC_rNNR_BungSens was analyzed into 1 assay endpoint. This assay endpoint, NVS_LGIC_rNNR_BungSens, was analyzed in the positive analysis fitting direction relative to DMSO as the negative control and baseline of activity. Using a type of binding reporter, loss-of-signal activity can be used to understand changes in the binding as they relate to the gene Chrna7. Furthermore, this assay endpoint can be referred to as a primary readout, because the performed assay has only produced 1 assay endpoint. To generalize the intended target to other relatable targets, this assay endpoint is annotated to the ion channel intended target family, where the subfamily is ligand-gated ion channel.
(§2) Binding assays used specific radioligands (tritiated, iodinated) with non-radioactive competitive displacement ligands in agonist or antagonist protocols (as indicated) and various reference compounds and inhibitors to titrate specific binding to receptors and transporters. Most enzyme assays (CYPs, kinases, phosphatases, proteases, HDACs) used recombinant protein and specific substrates (fluorescence mostly, some colorimetric and radioactive) and inhibitors, followed by a biochemical separation of substrate and product. All assays for the biochemical HTS were initially run in duplicate at a single concentration (10 uM for CYP450 assays and 25 uM for all others). […] Each assay was run with positive and negative controls, and concurrent controls on every plate. The follow-up (secondary) screen tested active chemical-pairs in concentration series, as well as a few additional assays not tested in the primary screen, some selected negative inactives, and several cases re-run in the concentration series for confirmatory purposes.

rat Neonicotinoid receptor (NNR), Chrna7 (gene 25302), sequence (Q05941 whole entry, looked up): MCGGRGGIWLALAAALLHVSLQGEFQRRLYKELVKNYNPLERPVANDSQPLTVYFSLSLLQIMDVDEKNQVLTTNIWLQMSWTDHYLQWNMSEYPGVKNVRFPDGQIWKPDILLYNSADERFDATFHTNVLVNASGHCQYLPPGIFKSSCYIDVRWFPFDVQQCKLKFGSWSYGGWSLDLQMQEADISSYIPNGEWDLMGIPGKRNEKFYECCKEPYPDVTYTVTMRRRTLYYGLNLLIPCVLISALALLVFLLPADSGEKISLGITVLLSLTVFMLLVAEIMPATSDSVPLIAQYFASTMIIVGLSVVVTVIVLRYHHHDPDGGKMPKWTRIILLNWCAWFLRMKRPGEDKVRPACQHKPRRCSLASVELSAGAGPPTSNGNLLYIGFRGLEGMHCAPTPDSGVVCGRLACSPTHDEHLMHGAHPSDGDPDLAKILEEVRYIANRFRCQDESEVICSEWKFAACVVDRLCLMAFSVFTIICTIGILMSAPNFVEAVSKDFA

| Structure (SMILES) | outcome | AC50 |
| --- | --- | --- |
| C[C@H]1[C@H](c2ccc(Cl)cc2)SC(=O)N1C(=O)NC1CCCCC1 | inactive | – |
| COP(=S)(OC)Oc1ccc(SC)c(C)c1 | inactive | – |
| O=[N+]([O-])/N=C1\NCCN1Cc1ccc(Cl)nc1 | – | 10.9 µM (active) |
| CCOC1Oc2ccc(OS(C)(=O)=O)cc2C1(C)C (configuration not stated) | inactive | – |
| COP(=S)(OC)Oc1ccc([N+](=O)[O-])cc1 | inactive | – |

molecular target: rat Vasopressin 1 Receptor (V1), Avpr1a (gene 25107) (UniProt P30560); assay: NVS_GPCR_rV1: NovaScreen (NVS) G Protein-Coupled Receptor Assay for rat Vasopressin 1 Receptor (V1) (AID 2283316)
How it was run: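 Concentration-response up to 50 uM for chemicals passing a threshold such as 30% inhibition in an initial duplicate 25 uM screen. Displacement of radioligand from rat liver membranes measured after 1.5 h by filtration and scintillation.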

rat Vasopressin 1 Receptor (V1), Avpr1a (gene 25107), sequence (P30560 whole entry, looked up): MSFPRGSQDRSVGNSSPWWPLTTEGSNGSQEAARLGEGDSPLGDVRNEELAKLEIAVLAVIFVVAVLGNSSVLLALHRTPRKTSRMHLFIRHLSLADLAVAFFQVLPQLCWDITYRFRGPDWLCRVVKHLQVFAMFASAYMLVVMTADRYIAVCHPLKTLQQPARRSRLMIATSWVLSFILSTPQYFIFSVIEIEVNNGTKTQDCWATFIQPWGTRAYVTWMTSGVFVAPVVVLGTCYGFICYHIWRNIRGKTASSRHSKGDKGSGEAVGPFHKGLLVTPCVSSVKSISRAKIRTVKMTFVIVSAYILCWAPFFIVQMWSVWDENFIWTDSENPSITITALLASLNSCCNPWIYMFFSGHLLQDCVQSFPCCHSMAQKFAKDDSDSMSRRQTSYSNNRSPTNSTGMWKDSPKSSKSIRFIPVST

| Structure (SMILES) | AC50 | outcome |
| --- | --- | --- |
| Oc1ccc(Cl)cc1Cc1ccccc1 | 7.33 µM (active) | inactive |
| CCCN(CCOc1c(Cl)cc(Cl)cc1Cl)C(=O)n1ccnc1 | 6.02 µM (active) | – |
| CC(C)(C)C(O)C(Oc1ccc(Cl)cc1)n1cncn1 (configuration not stated) | 3.04 µM (active) and 27.7 µM (active) | – |
| Oc1cc(Cl)ccc1Oc1ccc(Cl)cc1Cl | 3.23 µM (active) and 12.1 µM (active) | – |

molecular target: Voltage-dependent N-type calcium channel subunit alpha-1B (Rattus norvegicus) (UniProt Q02294); assay: NVS_IC_rCaChN: NovaScreen (NVS) Ion Channel Assay for rat Calcium Channel, Type N (CaChN) (AID 2283317)

| Structure (SMILES) | outcome |
| --- | --- |
| CC(C)(C)C(O)/C(=C\c1ccc(Cl)cc1Cl)n1cncn1 (configuration not stated) | inactive |
| N#Cc1c(Cl)c(Cl)c(Cl)c(C#N)c1Cl | inactive |
| COP(=O)(OC)OC=C(Cl)Cl | inactive |

molecular target: rat Opioid Receptor, Non-selective Binding, Oprm1 (gene 25601) (UniProt P33535); assay: NVS_GPCR_rOpiate_NonSelective: NovaScreen (NVS) G Protein-Coupled Receptor Assay for rat Opioid Receptor, Non-selective Binding (AID 2283318)
How it was run: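 Filter-based radioligand displacement using rat forebrain membrane preparations, measured 1.5 h post-dosing. Single-concentration duplicate screen at 25 uM, follow-up in concentration series; activity taken as signal loss relative to DMSO.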

rat Opioid Receptor, Non-selective Binding, Oprm1 (gene 25601), sequence (P33535 whole entry, looked up): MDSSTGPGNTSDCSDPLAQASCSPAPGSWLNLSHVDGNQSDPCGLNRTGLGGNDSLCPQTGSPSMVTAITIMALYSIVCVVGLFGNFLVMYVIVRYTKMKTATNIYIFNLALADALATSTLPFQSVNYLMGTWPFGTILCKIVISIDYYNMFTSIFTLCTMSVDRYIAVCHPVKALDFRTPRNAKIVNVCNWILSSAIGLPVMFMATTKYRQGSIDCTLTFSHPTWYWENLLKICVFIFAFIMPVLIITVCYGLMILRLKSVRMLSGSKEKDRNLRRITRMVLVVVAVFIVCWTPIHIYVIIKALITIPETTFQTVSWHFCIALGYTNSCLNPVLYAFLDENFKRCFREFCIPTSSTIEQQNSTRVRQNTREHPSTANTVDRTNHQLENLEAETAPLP

| Structure (SMILES) | outcome | AC50 |
| --- | --- | --- |
| Oc1ccc(Cl)cc1Cc1ccccc1 | inactive | – |
| CCCN(CCOc1c(Cl)cc(Cl)cc1Cl)C(=O)n1ccnc1 | – | 14.8 µM (active) |
| CC(C)(C)C(O)/C(=C\c1ccc(Cl)cc1Cl)n1cncn1 (configuration not stated) | inactive | – |
| Oc1cc(Cl)ccc1Oc1ccc(Cl)cc1Cl | inactive | – |

system: not listed separately; assay: NVS_IC_rCaDHPRCh_L: NovaScreen (NVS) Ion Channel Assay for rat Calcium Channel, Type L, Dihydropyridine Site (CaDHPRCh_L) (AID 2283320)
How it was run: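 Rat cortex membrane preparation; dihydropyridine-site radioligand displacement read 1 h post-dose by filtration and scintillation. Primary single-point screen 25 uM in duplicate, then concentration series to 50 uM maximum; DMSO as negative control.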

| Structure (SMILES) | AC50 | outcome |
| --- | --- | --- |
| Oc1ccc(Cl)cc1Cc1ccccc1 | 30.2 µM (active) [middle of 7 runs] | – |
| CCCN(CCOc1c(Cl)cc(Cl)cc1Cl)C(=O)n1ccnc1 | – | inactive |
| CC[C@H](C)[C@H]1O[C@]2(C=C[C@@H]1C)C[C@@H]1C[C@@H](C/C=C(\C)[C@@H](O[C@H]3C[C@H](OC)[C@@H](O[C@H]4C[C@H](OC)[C@@H](O)[C@H](C)O4)[C@H](C)O3)[C@@H](C)/C=C/C=C3\CO[C@@H]4[C@H](O)C(C)=C[C@@H](C(=O)O1)[C@]34O)O2 (tested in a mixture with another compound) | 4.89 µM (active) | – |
| O=S(=O)(O)C(F)(F)C(F)(F)C(F)(F)C(F)(F)C(F)(F)C(F)(F)C(F)(F)C(F)(F)F | – | inactive |

molecular target: bovine Gamma-Aminobutyric Acid Type A Receptor BDZ, alpha 1 site (GABARa1), GABRA1 (gene 780973) (UniProt P08219); assay: NVS_LGIC_bGABARa1: NovaScreen (NVS) Ligand-Gated Ion Channel Assay for bovine Gamma-Aminobutyric Acid Type A Receptor BDZ, alpha 1 site (GABARa1) (AID 2283321)
Description: as §1, with “NVS_LGIC_bGABARa1” for “NVS_LGIC_rNNR_BungSens”, “Bovine” for “Rat”, “0.75 hour” for “2.5 hours”, “plate.NVS_LGIC_bGABARa1” for “plate.NVS_LGIC_rNNR_BungSens”, “NVS_LGIC_bGABARa1,” for “NVS_LGIC_rNNR_BungSens,”, “GABRA1.” for “Chrna7.”
Binding assays used specific radioligands (tritiated, iodinated) with non-radioactive competitive displacement ligands in agonist or antagonist protocols (as indicated) and various reference compounds and inhibitors to titrate specific binding to receptors and transporters. Most enzyme assays (CYPs, kinases, phosphatases, proteases, HDACs) used recombinant protein and specific substrates (fluorescence mostly, some colorimetric and radioactive) and inhibitors, followed by a biochemical separation of substrate and product. All assays for the biochemical HTS were initially run in duplicate at a single concentration (10 uM for CYP450 assays and 25 uM for all others). […]

bovine Gamma-Aminobutyric Acid Type A Receptor BDZ, alpha 1 site (GABARa1), GABRA1 (gene 780973), sequence (P08219 whole entry, looked up): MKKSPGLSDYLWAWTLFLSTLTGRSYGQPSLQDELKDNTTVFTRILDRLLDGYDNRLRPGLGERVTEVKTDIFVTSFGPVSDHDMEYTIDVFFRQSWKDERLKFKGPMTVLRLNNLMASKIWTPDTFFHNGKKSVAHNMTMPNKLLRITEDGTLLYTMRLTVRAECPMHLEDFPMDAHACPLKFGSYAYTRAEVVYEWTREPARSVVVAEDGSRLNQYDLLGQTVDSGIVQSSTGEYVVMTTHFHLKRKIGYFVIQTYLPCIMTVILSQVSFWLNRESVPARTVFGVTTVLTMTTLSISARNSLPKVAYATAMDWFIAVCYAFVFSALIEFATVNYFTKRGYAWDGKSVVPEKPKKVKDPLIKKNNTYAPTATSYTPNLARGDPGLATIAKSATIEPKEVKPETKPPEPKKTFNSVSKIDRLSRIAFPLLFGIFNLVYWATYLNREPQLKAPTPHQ

| Structure (SMILES) | outcome | AC50 |
| --- | --- | --- |
| [2H]C1([2H])[n+]2ccccc2-c2cccc[n+]2C1([2H])[2H] | inactive | – |
| CC(C)N(C(=O)COc1nnc(C(F)(F)F)s1)c1ccc(F)cc1 | – | 14.2 µM (active) |
| COP(=S)(OC)Oc1ccc([N+](=O)[O-])cc1 | inactive | – |

molecular target: Sodium channel protein type 1 subunit alpha (Rattus norvegicus) (UniProt P04774); assay: NVS_IC_rNaCh_site2: NovaScreen (NVS) Ion Channel Assay for rat Sodium Channel, Site 2 (NaCh) (AID 2283322);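 note: hit means loss of radioligand binding signal relative to DMSO so AC50 marks displacement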
Description: NVS_IC_rNaCh_site2 is a biochemical, single-readout assay that uses extracted gene-proteins from Rat forebrain membranes in a tissue-based cell-free assay. Measurements were taken 1 hour after chemical dosing in a 48-well plate.NVS_IC_rNaCh_site2 is one of one assay component(s) measured or calculated from the NVS_IC_rNaCh_site2 assay. It is designed to make measurements of radioligand binding, a form of binding reporter, as detected with scintillation counting signals by Filter-based radiodetection technology.Data from the assay component NVS_IC_rNaCh_site2 was analyzed into 1 assay endpoint. This assay endpoint, NVS_IC_rNaCh_site2, was analyzed in the positive analysis fitting direction relative to DMSO as the negative control and baseline of activity. Using a type of binding reporter, loss-of-signal activity can be used to understand changes in the binding as they relate to the gene Scn1a. Furthermore, this assay endpoint can be referred to as a primary readout, because the performed assay has only produced 1 assay endpoint. To generalize the intended target to other relatable targets, this assay endpoint is annotated to the ion channel intended target family, where the subfamily is sodium channel.
as §2

| Structure (SMILES) | AC50 | outcome |
| --- | --- | --- |
| Oc1ccc(Cl)cc1Cc1ccccc1 | 10.9 µM (active) | inactive |
| CCCN(CCOc1c(Cl)cc(Cl)cc1Cl)C(=O)n1ccnc1 | 14.3 µM (active) | – |
| Oc1cc(Cl)ccc1Oc1ccc(Cl)cc1Cl | – | inactive |
| O=S(=O)(O)C(F)(F)C(F)(F)C(F)(F)C(F)(F)C(F)(F)C(F)(F)C(F)(F)C(F)(F)F | – | inactive |

molecular target: bovine Gamma-Aminobutyric Acid Type A Receptor BDZ, alpha 5 site (GABARa5), GABRA5 (gene 523515) (UniProt Q08E50); assay: NVS_LGIC_bGABARa5: NovaScreen (NVS) Ligand-Gated Ion Channel Assay for bovine Gamma-Aminobutyric Acid Type A Receptor BDZ, alpha 5 site (GABARa5) (AID 2283323)
How it was run: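 Tested first in duplicate at a single 25 uM, with hits re-run in concentration series to a 50 uM maximum. Bovine hippocampal membranes; specific radioligand displacement measured by filter scintillation counting 1 hr post-dose.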

bovine Gamma-Aminobutyric Acid Type A Receptor BDZ, alpha 5 site (GABARa5), GABRA5 (gene 523515), sequence (Q08E50 whole entry, looked up): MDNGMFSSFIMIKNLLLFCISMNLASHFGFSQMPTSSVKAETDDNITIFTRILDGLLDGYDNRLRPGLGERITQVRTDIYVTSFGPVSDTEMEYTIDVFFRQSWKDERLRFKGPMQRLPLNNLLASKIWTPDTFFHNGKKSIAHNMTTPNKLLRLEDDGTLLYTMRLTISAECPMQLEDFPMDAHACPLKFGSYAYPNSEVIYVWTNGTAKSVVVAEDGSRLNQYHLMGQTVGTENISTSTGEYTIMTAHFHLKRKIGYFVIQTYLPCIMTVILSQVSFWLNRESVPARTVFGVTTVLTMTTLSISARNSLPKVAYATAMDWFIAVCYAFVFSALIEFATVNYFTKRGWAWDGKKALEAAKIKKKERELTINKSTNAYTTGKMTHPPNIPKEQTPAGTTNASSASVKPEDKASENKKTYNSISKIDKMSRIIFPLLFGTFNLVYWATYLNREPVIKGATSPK

| Structure (SMILES) | outcome | AC50 |
| --- | --- | --- |
| CNC(=O)/C=C(\C)OP(=O)(OC)OC | inactive | – |
| CC[C@H](C)[C@H]1O[C@]2(C=C[C@@H]1C)C[C@@H]1C[C@@H](C/C=C(\C)[C@@H](O[C@H]3C[C@H](OC)[C@@H](O[C@H]4C[C@H](OC)[C@@H](O)[C@H](C)O4)[C@H](C)O3)[C@@H](C)/C=C/C=C3\CO[C@@H]4[C@H](O)C(C)=C[C@@H](C(=O)O1)[C@]34O)O2 (tested in a mixture with another compound) | – | 8.26 µM (active) |
| O=C(NC(=O)c1c(F)cccc1F)Nc1ccc(OC(F)(F)C(F)OC(F)(F)F)c(Cl)c1 (configuration not stated) | inactive | – |
| O=C(Nc1ccccc1)Nc1cnns1 | – | 7.77 µM (active) |
